# Screens deposited in PubChem by The Scripps Research Institute Molecular Screening Center.
# SRC2 inh: inhibits human steroid receptor coactivator 2; Q15596; HEK293 GAL4-SRC2 luciferase reporter, luminescence; inhibition, % at 9 µM; hit rate 0.17% among 370,000;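 active means inhibition above the mean inhibition of all tested compounds plus 3 SD, set per campaign, cut at about 52% in these data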;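 further: 0% = DMSO treated cells and 100% = cells given Gossypol at 36 µM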
# LRH-1 inv ag: inverse agonists of human LRH-1 (NR5A2); O00482; HEK293T StAR-luciferase reporter, LRH-1 transfected, 24 h; inhibition, % at 3.6 µM; hit rate 0.13% among 360,000; AID 602396;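 active means inhibition above the mean inhibition of all tested compounds plus 3 SD, cut at about 73% in these data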;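 further: 0% = DMSO wells and 100% = reporter-only cells lacking LRH-1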
# COUP-TFII inh: blocks human COUP-TFII nuclear receptor; AID 686940; hit rate 0.7% among 370,000; HEK293T NGFI-A luciferase reporter, luminescence; P24468; inhibition, % at 8.6 µM;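 active means inhibition above a per-plate cutoff, mean inhibition of test wells between control levels plus 3 SD, cut at about 38% in these data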;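 further: cells cotransfected with COUP-TFII expression vector driving the NGFI-A reporter; 0% = median of COUP-TF2 test wells and 100% = reporter-only cells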
# NCOA3 inh: inhibits human SRC3 coactivator. AID 588352. HEK293 GAL4-SRC3 luciferase reporter, luminescence. hit rate 0.17% among 360,000. inhibition, % at 3.6 µM;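 active means inhibition above a per-campaign cutoff, the mean of all compounds plus 3 SD, cut at about 60% in these data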;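 further: 0% = DMSO-treated cells and 100% = gossypol-treated cells at 36 µM; higher means less SRC3-driven luciferase light from the GAL4 reporter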
# NCOA1 inh: inhibitors of human steroid receptor coactivator 1 (SRC1) | Q15788 | HEK293 GAL4-SRC1 luciferase reporter, luminescence | inhibition, % at 3.6 µM | hit rate 0.12% among 360,000 | AID 588354;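 active means inhibition above the campaign mean plus 3 SD, with each screening campaign given its own cutoff, cut at about 60% in these data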;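 further: 0% = DMSO treated cells and 100% = gossypol at 36 µM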
# GalR3 antag: human GalR3 antagonism. hit rate 0.44% among 360,000. AID 651719. inhibition, % at 3 µM. O60755. HEK293 GalR3-CNG cAMP membrane potential fluorescence; galR3 body fused to GalR1 C-terminus;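 active means inhibition above the screen-wide average plus 3 SD, cut at about 13% in these data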;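 further: forskolin and galanin both at EC90 stimulate the cells; cAMP rise reported by CNG channel membrane potential dye signal; 0% = forskolin plus galanin with DMSO and 100% = forskolin alone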
# Target sequence (O60755 1-299 limits assumed): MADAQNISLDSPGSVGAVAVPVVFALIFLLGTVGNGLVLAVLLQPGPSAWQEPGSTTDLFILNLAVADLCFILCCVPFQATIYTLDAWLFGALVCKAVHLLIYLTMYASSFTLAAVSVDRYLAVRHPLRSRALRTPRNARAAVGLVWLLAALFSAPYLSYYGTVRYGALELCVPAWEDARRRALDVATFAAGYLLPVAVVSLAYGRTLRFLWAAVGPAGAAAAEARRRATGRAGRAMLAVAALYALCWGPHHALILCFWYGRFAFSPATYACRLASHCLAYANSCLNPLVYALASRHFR
# GalR3 antag conf: GalR3 (human) antagonism, confirmation; shares compounds with GalR3 antag; HEK293 GalR3 CNG cAMP biosensor, membrane potential fluorescence; galR3 fused to GalR1 carboxy tail; challenged with forskolin and galanin at EC90; inhibition, % at 3 µM; hit rate 59% among 1,600; AID 652245;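 active means inhibition above the primary screen's cutoff, the mean inhibition of all screened compounds plus 3 SD, cut at about 13% in these data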;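 further: 0% = forskolin plus galanin and 100% = forskolin alone with DMSO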
# HEK-CNG parental: counter-screen for GalR3 antagonists: nonspecific agonists in parental HEK-CNG cells | activation, % at 3 µM | shares compounds with GalR3 antag | hit rate 10% among 1,600 | HEK293-CNG parental cells, cAMP membrane potential fluorescence; normalised: DMSO wells 0%, forskolin wells 100%; in the data active means activation above about 1.3%
# Gal4-VP16 ctr: inhibits VP16 reporter, flagging COUP-TFII antagonist hits | shares compounds with COUP-TFII inh | AID 687007 | hit rate 25% among 2,500 | inhibition, % at 8.5 µM | HEK293 Gal4-VP16 luciferase reporter, luminescence; in the data active means inhibition above about 13%
# NR2F2 inh conf: COUP-TFII (NR2F2) inhibition, confirmation assay. shares compounds with COUP-TFII inh. HEK293 NGFI-A luciferase reporter, luminescence. inhibition, % at 8.5 µM. hit rate 45% among 2,500. AID 687008;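 active means mean inhibition over three repeats above a set limit taken from the earlier primary screen, cut at about 38% in these data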;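 further: 100% = cells given the luciferase reporter alone without the COUP-TF2 vector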
# * = called active by the depositor; . = no result given. Only some compounds are listed: those with a hit (about 1.1% of all), similar ones and a draw of the others.
SMILES,SRC2 inh,LRH-1 inv ag,COUP-TFII inh,NCOA3 inh,NCOA1 inh,GalR3 antag,GalR3 antag conf,HEK-CNG parental,Gal4-VP16 ctr,NR2F2 inh conf
Cn1nnnc1SCc1ccc(C(=O)Nc2nccs2)cc1,-37,-66,-29,-71,-24,-7,.,.,.,.
NC(=O)c1ccccc1OCC(=O)N1CCC(Cc2ccccc2)CC1,7,27,64*,5,17,21*,15*,0,6,39*
COc1ccc(NC(=O)C2Cc3c(-c4cccc(C(C)=O)c4)ccnc3O2)cc1OC (stereo not drawn),19,55,75*,7,29,61*,104*,0,10,49*
COC(=O)c1ccc(Cn2ccc3ccc(-c4ccc5ccn(C(=O)c6ccccc6C)c5c4)cc32)cc1,3,.,8,.,.,.,.,.,.,.
COC(=O)[C@]12C[C@H](CC(=O)NCCc3ccccc3OC)C(=O)N(CCc3ccc(OC)c(OC)c3)C1=C[C@H](C(C)C)O[C@@H]2C1CC1,-1,.,-13,.,.,.,.,.,.,.
Cc1nn(C)c(C)c1CN(C)S(=O)(=O)c1ccc2ccccc2c1,25,39,61*,17,14,110*,116*,0,2,66*
O=S(=O)(c1ccc2c(c1)OCCO2)N1CCN(c2ncnc3sccc23)CC1,38,36,70*,27,4,100*,111*,0,3,53*
COc1cc(CCC(=O)OCC(=O)Nc2sccc2C(N)=O)cc(OC)c1OC,8,0,39*,-20,6,93*,102*,-1,-4,21
CSc1ccc(CN2CCN(Cc3ccc([N+](=O)[O-])cc3)CC2)cc1,21,38,51*,21,25,84*,104*,0,3,46*
COc1ccc(C)cc1NC(=O)c1ccc(NS(=O)(=O)c2cccc3cccnc23)cc1,-7,13,14,17,17,51*,85*,0,.,.
CCn1cc(C(=O)NC2CCCc3c2cnn3-c2cccc(C)c2C)cn1 (stereo not drawn),13,-1,64*,-111,-26,97*,114*,0,-4,50*
N#CC(C#N)=C(Nc1ccc(F)cc1)SCc1cccc(Br)c1,21,60,52*,52,50,92*,100*,0,4,38*
O=C(Nc1ccccc1)Nc1nc2ncccn2c1-c1ccc(F)cc1,-23,.,-14,.,.,.,.,.,.,.
Cc1cccc(Nc2nc(NCc3ccco3)c3ccccc3n2)c1,35,-5,63*,18,-8,45*,54*,8.7*,6,48*
CCC(=O)NC(c1ccc(Cl)cc1Cl)c1ccc2cccnc2c1O (stereo not drawn),16,65,-16,56,27,-2,.,.,.,.
c1ccc(CNc2nc(-c3ccccn3)nc3ccccc23)cc1,16,46,25,53,-3,-10,.,.,.,.
CCN1/C(=C/c2ccc3cc(C)ccc3[n+]2CC)Sc2cc(C)ccc21,-18,57,63*,36,20,50*,62*,6.2*,9,53*
COc1ccc(CNC(=O)c2cc3c(C)nc4ccccc4c3o2)c(OC)c1,.,43,.,-10,36,.,.,.,.,.
Cc1cc(CN(C)C(=O)c2cc(COc3ccc4ncccc4c3)on2)on1,8,22,55*,17,-5,37*,69*,0,2,43*
CCN(CC)S(=O)(=O)c1ccc(/C=C/C(=O)Nc2ccc(Br)cc2F)cc1,26,33,56*,41,25,59*,99*,0,0,70*
Cc1cc(OCC(=O)Nc2ccncc2)c(C)cc1Br,11,16,16,-2,-3,77*,117*,0,.,.
CN(C(=O)c1cccc(NC(=O)Cc2ccc(NC(=O)C3CCN(C(=O)CCc4ccccc4)CC3)cc2)c1)C1CCCC1,-16,.,0,.,.,-4,.,.,.,.
CC1(C)CC2CC(C)(CN2S(=O)(=O)c2ccc(C(=O)Nc3cccc(S(=O)(=O)N4CCOCC4)c3)cc2)C1 (stereo not drawn),20,44,68*,24,7,87*,115*,-2,1,63*
COc1cc(C2NC(=O)NC(C)=C2C(=O)OCc2ccccc2)ccc1O (stereo not drawn),7,-10,-14,6,-7,-2,.,.,.,.
Cc1ccc(OCCN2CCN(c3ncnc4sc(C)c(C)c34)CC2)cc1,31,54,73*,33,14,101*,104*,0,-2,61*
SMILES,SRC2 inh,LRH-1 inv ag,COUP-TFII inh,NCOA3 inh,NCOA1 inh,GalR3 antag,GalR3 antag conf,HEK-CNG parental,Gal4-VP16 ctr,NR2F2 inh conf
O=C(NNc1ccnc2cc(Cl)ccc12)C1CCCCC1,17,36,57*,20,26,27*,112*,0,13*,65*
COc1ccc(CN(C)C(=O)c2ccc(OCC(=O)Nc3cccc(C(F)(F)F)c3)c(OC)c2)cc1,31,37,64*,39,31,18*,85*,0,-2,48*
COC(=O)C1CN(Cc2ccc(OC)cc2)CCS(=O)(=O)N1Cc1ccccc1 (stereo not drawn),-13,.,21,.,.,.,.,.,.,.
COC(=O)[C@]12C[C@H](CC(=O)NCc3cccc(C(F)(F)F)c3)C(=O)N(Cc3ccco3)C1=C[C@H](C(C)C)O[C@@H]2C1CC1,-12,.,-1,.,.,.,.,.,.,.
C[C@@H]1CN([C@H](C)CO)C(=O)c2cc(Br)cnc2O[C@H]1CN(C)Cc1ccccc1,-2,22,-14,-4,-3,-6,.,.,.,.
COC(=O)C1=C(C)N(C)C(=NCc2ccc3c(c2)OCO3)NC1c1ccc(Cl)cc1 (stereo not drawn),-16,.,-9,.,.,-8,.,.,.,.
CC[C@H]1/C(=C/c2ccccc2)N2C(=O)C[C@H](c3ccccc3)N=C2N1C,.,.,-9,.,.,.,.,.,.,.
C=CCN1[C@H](C)COc2cc(F)ccc2S1(=O)=O,-6,.,-5,.,.,.,.,.,.,.
Cc1csc(SCC(=O)NC(=O)C2CCCCC2)n1,-32,-11,12,13,13,7,.,.,.,.
